From PubChem BioAssay (NCI) come the findings set out here.

SMILES strings stand for the structures. About 83,000 compounds went through this panel and 20% of them were active in at least one assay; those are over-represented in the sample as a whole.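 A percent growth of 40 corresponds to 60% growth inhibition; 0 means no net growth; -100 means all cells died. Active threshold: below 10.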 Activity calls are given as the source filed them.

This assay has as its system HT29 colon. Description: NCI-60 one-dose screen, 48 h (100 = growth as untreated, 0 = no growth, -100 = all killed). The note with it: 10 µM unless noted.
With `C=C(C)[C@@H]1CC[C@]2(C(=O)OC)CC[C@]3(C)[C@H](CC[C@@H]4[C@@]5(C)C/C(=C/c6cccc(I)c6)C(=O)C(C)(C)[C@@H]5CC[C@]43C)[C@@H]12`, the growth was 107% (inactive).

In the case of `N#Cc1c(-c2ccc(Cl)cc2)nc(NN=Cc2ccco2)nc1N1CCOCC1`, the growth was 87% (inactive).

For `C=CC(=O)Nc1cccc(Nc2nc(SC)nc(-c3cccc([N+](=O)[O-])c3)c2C#N)c1`, the growth was 33.7% (inactive).

Consider `COc1ccc(/C=C/C(=O)c2ccc(O)c(CN3CCN(c4cc5c(cc4F)c(=O)c(C(=O)O)cn5C4CC4)CC3)c2)cc1`, for which the growth was 11.1% (inactive).

Regarding `COc1cc2nc(N3CCCC3)nc(Nc3ccccc3)c2cc1OC`, the growth was -71% (active).

As for `COc1cccc(-c2nc3sccn3c2-c2ccnc(NCCNS(=O)(=O)c3ccccc3)c2)c1`, the growth was 23.6% (inactive).

With `COc1cc(/C=C/C(=O)c2c(C)oc3nc[nH]c(=O)c23)cc(OC)c1OC`, the growth was 90.7% (inactive).

In the case of `C=C(C)[C@@H]1CC[C@]2(C(=O)OC)CC[C@]3(C)[C@H](CC[C@@H]4[C@@]5(C)C/C(=C/c6ccc(OC)cc6)C(=O)C(C)(C)[C@@H]5CC[C@]43C)[C@@H]12`, the growth was 32.1% (inactive).

For the compound `O=S(=O)(Nc1ccc(I)cc1F)c1ccc(-c2cnc(C3CC3)o2)cc1`, the growth is 15.9% (inactive).

Consider `COc1cc2nc(N3CCCC3)nc(NCCc3ccccc3)c2cc1OC`, for which the growth was 5.28% (active).

`COc1ccc(Nc2nc(SC)nc(-c3cccc([N+](=O)[O-])c3)c2C#N)cc1`: the growth was 70.3% (inactive).

In the case of `COc1cc(CNc2oc(-c3ccccc3)c(-c3ccccc3)c2C#N)cc(CN2CCN(C)CC2)c1O`, the growth was 5.27% (active).
